This passage reports Potency and activity change, positive = activation results from PubChem BioAssay (Tox21).

SMILES strings stand for the structures. Values without a mark were called inactive. Inconclusive results are not listed. Active and inactive are the calls of the source. Unless noted, calls follow the shape of the dose curve; as a rule, active = well fitted curve in the direction sought with a large enough effect in the repeat runs; inconclusive = weak or mixed curves; inactive = no such curve, though single readings can be large; an effect the other way counts as inactive or inconclusive.

Assay [1] can be described thus: qHTS assay to identify small molecule antagonists of the estrogen related receptor (ERR) signaling pathway from Tox21 library - cell viability counter screen (AID 1224834). Also: nearly all actives have a fitted effect of over 30% in size. Also: potency is read from the fitted curve at half-maximal effect. The essentials:
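CellTiter-Fluor fluorescence, read after 30 min at 37 C, measures viability of ERR cells. Cells plated at 2,000/well and incubated 6 h before pin-tool compound addition, then exposed 17.5 hours at 37 C.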
In general terms: Quantitative high-throughput screening tests each substance at several concentrations.

Assay [2] deals with Luciferin 4-monooxygenase (Photinus pyralis) (UniProt P08659). Put plainly: qHTS assay to identify small molecule inhibitors of firefly luciferase (AID 1224835). Also: nearly all actives have a fitted effect of over 25% in size. The method, boiled down: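 Biochemical qHTS: compounds run as interplate titrations against purified firefly enzyme, with D-luciferin and ATP each at its KM concentration. Light output recorded by CCD imaging.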
Sequence of Luciferin 4-monooxygenase (Photinus pyralis) (P08659 whole entry, looked up): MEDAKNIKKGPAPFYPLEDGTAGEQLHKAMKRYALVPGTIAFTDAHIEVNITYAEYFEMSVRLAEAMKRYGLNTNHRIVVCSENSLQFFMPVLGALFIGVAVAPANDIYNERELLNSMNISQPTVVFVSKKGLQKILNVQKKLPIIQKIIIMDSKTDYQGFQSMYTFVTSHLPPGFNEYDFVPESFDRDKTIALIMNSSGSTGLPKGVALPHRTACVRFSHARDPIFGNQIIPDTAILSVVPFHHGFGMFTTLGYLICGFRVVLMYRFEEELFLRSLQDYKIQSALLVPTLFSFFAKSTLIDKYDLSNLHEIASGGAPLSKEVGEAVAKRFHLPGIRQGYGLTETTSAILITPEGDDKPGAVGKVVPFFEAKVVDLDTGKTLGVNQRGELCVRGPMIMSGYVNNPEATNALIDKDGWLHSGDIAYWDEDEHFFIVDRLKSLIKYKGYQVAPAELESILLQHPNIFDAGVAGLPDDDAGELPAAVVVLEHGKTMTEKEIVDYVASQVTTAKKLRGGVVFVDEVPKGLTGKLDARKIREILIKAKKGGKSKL
Assay [3] is described as follows: qHTS assay to identify small molecule agonists of the constitutive androstane receptor (CAR) signaling pathway - cell viability counter screen (AID 1224836). Also: nearly all actives have a fitted effect of over 45% in size. Also: potency is read from the fitted curve at half-maximal effect. The essentials: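 HepG2 cells stably carrying hCAR and a CYP2B6-2.2kb reporter were plated 4 h, then given compounds at 15 concentrations plus PK11195 (final 0.75 uM). After 23 h at 37 C, viability was read by CellTiter-Fluor fluorescence.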

The nature of assay [4]: qHTS assay to identify small molecule antagonists of the constitutive androstane receptor (CAR) signaling pathway - cell viability counter screen (AID 1224837). Also: nearly all actives have a fitted effect of over 45% in size. Also: potency is read from the fitted curve at half-maximal effect. The method, boiled down: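 Cytotoxicity counter-screen: CellTiter-Fluor fluorescence after 23 h compound exposure (15-point qHTS) in double-stable HepG2-CYP2B6-hCAR cells, with 50 nM CITCO added.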
Assay [5] can be described thus: qHTS assay to identify small molecule antagonists of the estrogen related receptor signaling pathway with the pleiotropic PPARgamma coactivator (PGC) from Tox21 10K library - cell viability counter screen (AID 1224840; active = well fitted cell-killing curve with a large enough effect in the repeat runs, not every such curve was filed as active; also: nearly all actives have a fitted effect of over 40% in size; also: potency is read from the fitted curve at half-maximal effect). The method, boiled down: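 Counter-screen for cytotoxicity: after 17.5 h compound exposure at 37 C, CellTiter-Fluor reagent added to PGC/ERR cells for 30 min and fluorescence read. Cells were seeded at 2,000 per well 6 h before dosing.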

The nature of assay [6]: qHTS assay to identify small molecule agonists of the estrogen related receptor signaling pathway with the pleiotropic PPARgamma coactivator (PGC) from Tox21 10K library (AID 1224842). Also: nearly all actives have a fitted effect of over 15% in size. Also: potency is read from the fitted curve at half-maximal effect. The essentials: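 PGC/ERR reporter cell line, 2,000 cells per well, incubated 6 h at 37 C before 23 nL compound in DMSO was added. After 18 h at 37 C, One-Glo luminescence read following 30 min at room temperature.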

Assay [7] deals with Thyrotropin receptor (Homo sapiens) (UniProt P16473). Put plainly: qHTS assay to identify small molecule agonists of the thyroid stimulating hormone receptor (TSHR) signaling pathway (AID 1224843; calls by dose curve; also: nearly all actives have a fitted effect of over 45% in size). The method, boiled down:
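Agonist-mode screen: TSHR HEK293 cells received test chemicals for half an hour at room temperature, then HTRF cAMP detection reagents for one hour prior to fluorescence measurement. Each chemical ran as a 15-concentration series, triplicated.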

The nature of assay [8]: qHTS assay to identify small molecule agonists of H2AX (AID 1224845; active = well fitted activation curve with a large enough effect in the signal ratio in the repeat runs, not every such curve was filed as active; the % refers to the signal ratio). The method, boiled down:
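Wild-type CHO-K1 cells, plated overnight, exposed 3hr at 37C to 15 concentrations (0.76% DMSO final). Lysed, then HTRF anti-pH2AX (S139) cryptate and anti-H2AX-d2 antibodies, 24 hr room temperature; 665/620 nm emission read.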

The nature of assay [9]: qHTS assay to identify small molecule agonists of H2AX - cell viability counter screen (AID 1224847; calls by dose curve; also: top concentration of the series differs between compounds; nearly all actives have a fitted effect of over 30% in size). The method, boiled down:
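Wild-type CHO-K1 cells (10% FBS medium) were plated overnight at 37C, exposed to compounds at 15 concentrations for 3 hr at 37C (0.76% DMSO final), and viability was read as CellTiter-Glo luminescence after 30 min at room temperature.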

Assay [10] is described as follows: qHTS assay to identify small molecule agonists of the estrogen related receptor (ERR) signaling pathway from Tox21 library (AID 1224849; calls by dose curve; also: nearly all actives have a fitted effect of over 15% in size). Particulars: ERR reporter cell line, ONE-Glo luciferase, 18 h. The method, boiled down:
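Luminescent agonist read-out (One-Glo, 30-minute room-temperature incubation) following 18-hour compound treatment at 37 C of the ERR cell line, which had been plated 6 hours before dosing.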

Assay [11] in a line: qHTS RealTime-Glo MT Cell Viability Assay in HEK293 cells - 32 hour (AID 1224868). Also: nearly all actives have a fitted effect of over 50% in size. Also: potency is read from the fitted curve at half-maximal effect. The essentials: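 HEK293 cells were seeded at 600 cells/well together with NanoLuc luciferase and cell-permeant prosubstrate, preincubated 5 h at 37 C/5% CO2, then given compound in DMSO by pintool. Luminescence from viable-cell prosubstrate reduction was read repeatedly over 40 h.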
Assay [12] can be described thus: A CellTox Green Cytotoxicity Assay to monitor cytotoxicity in HEK293 cells - 0 hour (AID 1224869). Also: nearly all actives have a fitted effect of over 50% in size. The essentials: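 Fluorescence from a DNA-binding dye excluded by viable cells was measured repeatedly in the same HEK293 wells (600 cells/well) during continuous compound exposure at 37 C. Each assay gives one read point: 0, 8, 16, 24, 32 or 40 h.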
Assay [13] can be described thus: qHTS assay to identify small molecule agonists of the hypoxia (HIF-1) signaling pathway - cell viability counter screen (AID 1224844; calls by dose curve; also: nearly all actives have a fitted effect of over 50% in size). The essentials: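 Cytotoxicity measured by CellTiter-Glo ATP luminescence in the wells also read for beta-lactamase signal. Cells were HRE-bla ME-180 (2,000/well, 0.5% dialyzed FBS), exposed to compounds for 17 h at 37C.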
Assay [14] is described as follows: qHTS assay to identify small molecule agonists of the hypoxia (HIF-1) signaling pathway (AID 1224846; active = well fitted activation curve with a large enough effect in the signal ratio in the repeat runs, not every such curve was filed as active; the % refers to the signal ratio). The essentials:
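Compounds added to ME-180 cells carrying hypoxia-response-element beta-lactamase reporter (0.5% dialyzed FBS, 5 h preplating), 17 h at 37C; agonist activity detected by CCF4-AM B/G FRET read-out.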

Assay [15] in a line: qHTS RealTime-Glo MT Cell Viability Assay in HepG2 cells - 24 hour (AID 1224867). Also: nearly all actives have a fitted effect of over 50% in size. Also: potency is read from the fitted curve at half-maximal effect. The method, boiled down:
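HepG2 cells were seeded at 600 cells/well together with NanoLuc luciferase and a cell-permeant prosubstrate, preincubated 5 h at 37 C/5% CO2, then pin-dosed with compounds in DMSO. Nonlytic luminescence from viable cells was read at each time point.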

Assay [16] is described as follows: qHTS RealTime-Glo MT Cell Viability Assay in HepG2 cells - 40 hour (AID 1224870). Also: nearly all actives have a fitted effect of over 50% in size. Also: potency is read from the fitted curve at half-maximal effect. The method, boiled down: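 HepG2 cells (600/well) mixed with RealTime-Glo MT reagent, settled 5 h at 37 C/5% CO2 before compound addition. Nonlytic NanoLuc luminescence from viable-cell prosubstrate reduction read repeatedly during 40 h treatment at 37 C.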
In assay [17] the target is Nuclear receptor subfamily 1 group I member 3 (Homo sapiens) (UniProt Q14994). Nature of the assay: qHTS assay to identify small molecule agonists of the constitutive androstane receptor (CAR) signaling pathway (AID 1224839). Also: nearly all actives have a fitted effect of over 15% in size. The essentials:
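HepG2 cells stably expressing hCAR and a CYP2B6-2.2kb luciferase reporter were treated with compounds at 15 concentrations plus 0.75 uM PK11195 (final) for 24 h at 37 C; luminescence was read after ONE-Glo addition.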

Assay [18] in a line: qHTS assay to identify small molecule antagonists of the estrogen related receptor signaling pathway with the pleiotropic PPARgamma coactivator (PGC) from Tox21 10K library (AID 1224841; call rule not given here). The essentials:
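Luminescence (One-Glo, 30 min at room temperature) after 18 h compound treatment at 37 C of PGC/ERR reporter cells plated at 2,000 cells/well and settled 6 h beforehand.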

Assay [19] is described as follows: qHTS assay to identify small molecule antagonists of the estrogen related receptor (ERR) signaling pathway from Tox21 library (AID 1224848). Also: nearly all actives have a fitted effect of over 50% in size. Also: potency is read from the fitted curve at half-maximal effect. The method, boiled down:
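Quantitative high-throughput format: ERR reporter cells (2,000/well) pre-incubated 6 h, treated 18 h at 37 C with compounds in DMSO alongside positive and negative controls, then read by ONE-Glo luminescence.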
% is scaled to controls: 0 for no effect and ±100 for the full control effect.

Sequence of Thyrotropin receptor (Homo sapiens) (P16473 whole entry, looked up): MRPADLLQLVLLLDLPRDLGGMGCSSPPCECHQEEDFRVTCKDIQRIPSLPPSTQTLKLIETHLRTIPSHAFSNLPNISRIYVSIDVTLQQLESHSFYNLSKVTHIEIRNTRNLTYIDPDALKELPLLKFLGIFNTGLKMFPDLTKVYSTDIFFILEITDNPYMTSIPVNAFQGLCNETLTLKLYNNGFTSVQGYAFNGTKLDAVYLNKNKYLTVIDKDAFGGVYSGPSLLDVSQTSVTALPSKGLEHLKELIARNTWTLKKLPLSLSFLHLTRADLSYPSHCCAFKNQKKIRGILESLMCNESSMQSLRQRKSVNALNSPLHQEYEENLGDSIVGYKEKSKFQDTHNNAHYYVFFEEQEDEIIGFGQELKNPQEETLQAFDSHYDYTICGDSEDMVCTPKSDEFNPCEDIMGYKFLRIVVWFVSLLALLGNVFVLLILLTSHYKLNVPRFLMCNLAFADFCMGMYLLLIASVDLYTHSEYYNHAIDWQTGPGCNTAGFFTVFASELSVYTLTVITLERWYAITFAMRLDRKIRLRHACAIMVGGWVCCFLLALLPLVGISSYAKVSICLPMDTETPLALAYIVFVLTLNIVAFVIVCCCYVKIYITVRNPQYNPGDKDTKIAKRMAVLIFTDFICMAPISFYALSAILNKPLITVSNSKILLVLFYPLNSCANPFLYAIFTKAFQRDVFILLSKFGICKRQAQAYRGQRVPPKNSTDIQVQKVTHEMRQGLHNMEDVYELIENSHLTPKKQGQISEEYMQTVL
Sequence of Nuclear receptor subfamily 1 group I member 3 (Homo sapiens) (Q14994 whole entry, looked up): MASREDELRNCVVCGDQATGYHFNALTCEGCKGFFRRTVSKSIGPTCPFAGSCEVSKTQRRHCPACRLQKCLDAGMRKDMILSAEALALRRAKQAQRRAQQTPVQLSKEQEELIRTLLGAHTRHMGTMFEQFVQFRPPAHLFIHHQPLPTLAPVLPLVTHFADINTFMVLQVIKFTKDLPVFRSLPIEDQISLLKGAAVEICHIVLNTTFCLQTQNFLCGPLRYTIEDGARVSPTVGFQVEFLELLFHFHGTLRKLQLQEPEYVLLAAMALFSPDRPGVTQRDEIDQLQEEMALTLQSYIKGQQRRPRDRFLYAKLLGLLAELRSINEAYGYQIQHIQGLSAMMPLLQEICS

`Cc1cc(C(C)(C)C)c(O)c(C)c1Cn1c(=O)n(Cc2c(C)cc(C(C)(C)C)c(O)c2C)c(=O)n(Cc2c(C)cc(C(C)(C)C)c(O)c2C)c1=O`: the Potency result in assay [1], in [2], in assay [3], in [4], in [5] and in assay [6] was “inactive” in each case. Moreover, the Potency result in assay [7], in assay [8], in assay [9] and in assay [12] was “inactive” throughout. Besides, the activity change, positive = activation in assay [10] (at 92.4 µM (top of the series)) was -29.1%. For the same molecule, in [11], the Potency is 21.9 µM (active).

For `CCCC(=O)OCOC(=O)C1=C(C)NC(C)=C(C(=O)OC)C1c1cccc(Cl)c1Cl` (stereo not given), the Potency entry in [1], in assay [2], in assay [3], in assay [4], in assay [5] and in assay [7] was “inactive” in each case. Also, the Potency result in assay [13], in [8], in assay [14], in assay [9], in assay [15] and in assay [11] was “inactive” throughout. The Potency result in [12] and in [16] was “inactive” each time.

For the molecule `C=CC(=O)Nc1cc2c(Nc3ccc(F)c(Cl)c3)ncnc2cc1OCCCN1CCOCC1`, the Potency in [1] is 23.7 µM (active); in assay [3], 13.3 µM (active); in assay [4] it was 13.3 µM (active); in [5] it was 13.3 µM (active); in assay [6], 3.76 µM (active); in assay [19], 16.8 µM (active). For the same molecule, the Potency in [15] was 8.49 µM (active); in assay [11] it was 9.52 µM (active); in assay [16] it was 10.7 µM (active). In addition, the Potency result in assay [2], in [17], in assay [18], in [7], in assay [8] and in assay [12] was “inactive” in each case. In addition, the activity change, positive = activation in assay [10] (at 42.5 µM (top of the series)) was -63.1%.

Regarding `COC(=O)c1ccccc1C`, the Potency result in [1], in assay [2], in [3], in assay [4], in assay [5] and in assay [18] was “inactive” each time. For the same molecule, the Potency result in [6], in assay [7], in assay [13], in [8], in [14] and in assay [9] was “inactive” throughout. Besides, the Potency entry in [19], in assay [15], in [11] and in assay [16] was “inactive” in each case. In addition, the activity change, positive = activation in assay [10] (at 92.4 µM (top of the series)) was 3.57%.

For `OC[C@H]1O[C@H](O[C@H]2O[C@H](CO)[C@@H](O)[C@H](O)[C@H]2O)[C@H](O)[C@@H](O)[C@@H]1O`, the Potency entry in assay [1], in assay [2], in assay [3], in assay [4], in assay [5] and in [18] was “inactive” in each case. Moreover, the Potency result in assay [6], in assay [7], in assay [13], in assay [8], in assay [14] and in assay [9] was “inactive” in each case. Further, the Potency entry in assay [19], in assay [15], in assay [11], in assay [12] and in [16] was “inactive” in each case. Also, the activity change, positive = activation in assay [10] (at 92.4 µM (top of the series)) is 8.53%.

Regarding `COC(=O)c1ccccc1OC`, the Potency entry in assay [1], in [2], in [3], in [4], in [5] and in assay [18] was “inactive” throughout. In addition, the Potency entry in assay [6], in assay [7], in assay [13], in assay [8], in [14] and in assay [19] was “inactive” each time. The Potency entry in assay [15], in [11] and in assay [12] was “inactive” each time. In addition, in assay [10] (at 92.4 µM (top of the series)), the activity change, positive = activation is 0.916%.

As to `Cc1cccc(C(=O)O)c1O`, the Potency entry in [1], in assay [2], in [3], in assay [4], in assay [5] and in [18] was “inactive” in each case. The Potency entry in assay [6], in assay [7], in assay [13], in assay [8], in assay [14] and in [9] was “inactive” throughout. Further, the Potency result in assay [19], in assay [15], in assay [11] and in assay [12] was “inactive” in each case. The activity change, positive = activation in assay [10] (at 42.5 µM (top of the series)) is 0.112%.
